Experimental data reported in PubChem BioAssay.
Results filed as inconclusive are left out. Calls of active or inactive are those of the source. Unless noted, no stated cut-off is given here; in the data, active means inhibition above about 80%; inactive means the rest.

Columns and labels:
[1] = growth inhibition, single agent or in combination, cell-based, chromothripsis tumors, cisplatin or BGB combos (AID 1671449); conditions: LFS_MB_P medulloblastoma cells;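 further: cells exposed for 96 hours; 0% = vehicle DMSO and 100% = killing by high DMSO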
[2] = growth inhibition, single agent and combos, cell-based, chromothripsis tumors, cisplatin or BGB combos (AID 1671450); conditions: HDN33 neuroblastoma cells, stronger effect = higher value;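 further: cells exposed to compound for four days; 0% = vehicle DMSO and 100% = cell killing by high DMSO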
[3] = growth inhibition, single agents and combos, ICB984, cell-based, cisplatin or BGB combos, synergistic combos for chromothripsis tumors (AID 1671451; call rule not given here;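 further: cells exposed for 96 hours before readout; 0% = vehicle DMSO and 100% = killing by high DMSO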); conditions: ICB984 medulloblastoma cells, drug combinations, stronger effect = higher value
[4] = growth inhibition, single agents and combos, LFS_MB_1R, cell-based, cisplatin or BGB combos, synergistic combos for chromothripsis tumors (AID 1671452); conditions: LFS_MB_1R medulloblastoma cells, stronger effect = higher value;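 further: cells exposed for 96 hours before readout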
[5] = growth inhibition, single agents and combos, HTB85, cell-based, BGB or cisplatin IC20 combos, synergistic combos for chromothripsis tumors (AID 1671453); conditions: HTB85 osteosarcoma cells, drug combinations, stronger effect = higher value;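 further: cells exposed for 96 hours before readout; 0% = vehicle DMSO and 100% = high DMSO killing control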
[6] = growth inhibition, single agents and combos, CRL2098, cell-based, BGB or cisplatin IC20 combos, synergistic combos for chromothripsis tumors (AID 1671454); conditions: CRL2098 osteosarcoma cells, drug combinations, stronger effect = higher value;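 further: cells exposed for 96 h before readout; 0% = vehicle DMSO and 100% = killing by high DMSO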
[7] = growth inhibition, single agents and combos, HD-MB03, cell-based, BGB or cisplatin IC20 combos, synergistic combos for chromothripsis tumors (AID 1671455; in the data active means inhibition above about 83%;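 further: 0% = vehicle DMSO and 100% = high DMSO as cytotoxic control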); conditions: HD-MB03 medulloblastoma cells, stronger effect = higher value
[8] = growth inhibition, single agents and combos, UWB1.289, cell-based, BGB or cisplatin combos, synergistic combos for chromothripsis tumors (AID 1671456); conditions: UWB1.289 ovarian carcinoma cells, stronger effect = higher value;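 further: cells exposed to compound for four days; 0% = vehicle DMSO and 100% = killing by high DMSO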
[9] = growth inhibition, single agents and combos, LFS_MB_2R, cell-based, cisplatin combos, synergistic combos for chromothripsis tumors (AID 1671457); conditions: LFS_MB_2R medulloblastoma cells, stronger effect = higher value;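 further: cells exposed to compound for four days before readout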
[10] = growth inhibition, MDA-MB-436, cell-based, BGB or cisplatin combos, synergistic combos for chromothripsis tumors (AID 1671458; call rule not given here;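 further: cells exposed for 96 hours; 0% = vehicle DMSO and 100% = killing by high DMSO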); conditions: MDA-MB-436 breast carcinoma growth inhibition, drug combinations, stronger effect = higher value
[11] = UWB1.289_BRCA1 ovarian cancer growth, cell-based, BGB or cisplatin combinations (AID 1671459); conditions: UWB1.289 BRCA1 ovarian carcinoma, drug combinations, stronger effect = higher value
[12] = drug combination toxicity in non-malignant astrocytes – cell-based, BGB or cisplatin IC20 combos, cytotoxicity control for chromothriptic childhood tumor combination screen (AID 1671460); conditions: Human astrocytes, viability inhibition, drug combinations, at 0.5 µM, stronger effect = higher value;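 further: cells exposed to compounds for 96 hours before viability readout; 0% = vehicle and 100% = killing control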
[13] = BT084 cell growth, single and combined drugs, ICGC_MB145, cisplatin and BGB IC40 combos (AID 1671461); conditions: BT084 medulloblastoma cells, drug combinations, stronger effect = higher value;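 further: cells exposed to drugs for 96 hours; 0% = vehicle DMSO and 100% = high DMSO full killing control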
[14] = RCMB18 cell growth, single agent and combined, cisplatin and BGB IC40 combos (AID 1671462); conditions: RCMB18 medulloblastoma cells, stronger effect = higher value;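 further: cells exposed to compound for four days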
[15] = CRL1545 cell growth, single agent and combined, cisplatin and BGB IC20 combos (AID 1671464); conditions: CRL1545 osteosarcoma cells, stronger effect = higher value;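 further: cells exposed to compound for 96 hours before readout; 0% = vehicle DMSO and 100% = high DMSO killing control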
[16] = viability loss in pontine glioma line – cell-based, SU-DIPG-XVII, MIPE5.0, CellTiter-Glo, qHTS, dose response (AID 1347060; cut-off not given, nearly all actives have AC50 up to about 26 µM;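 on AC50: cells exposed to compound for 48 hours before viability readout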); conditions: CellTiter-Glo ATP luminescence
[17] = JHH-DIPG-1 glioma cell viability, MIPE5.0 library, CellTiter-Glo luminescence, qHTS (AID 1347067; cut-off not given, nearly all actives have AC50 up to about 26 µM;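 further: cells exposed to compound for 48 hours before readout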); conditions: JHH-DIPG-1 glioma viability, CellTiter-Glo ATP luminescence
[18] = growth inhibition of DIPG cells – cell-based, MIPE5.0 library, qHTS (AID 1347068; cut-off not given, nearly all actives have IC50 up to about 30 µM); conditions: SU-DIPG-XXV viability
[19] = measured here: combination with BGB IC40, at 0.05 µM
[20] = measured here: with BGB IC20 combination, at 0.5 µM
[21] = measured here: with cisplatin IC20 combination, at 0.5 µM
[22] = measured here: combination with cisplatin, at 0.5 µM
[23] = measured here: combination with cisplatin, at 5 µM

For `NC(=O)c1ncn(C2OC(CO)C(O)C2O)n1` (configuration not stated), the inhibition ([1]; at 0.5 µM, stronger effect = higher value) was -16.1% (inactive), the inhibition ([1]; measured here: combination with BGB IC20, at 0.005 µM) was -16.5% and the inhibition ([1]; measured here: combination with BGB IC40, at 0.005 µM) was 25.4%. The inhibition [1, 19] was -2.38%, the inhibition ([1]; measured here: combination with cisplatin, at 0.5 µM, stronger effect = higher value) was -6.01% and the inhibition ([1]; measured here: combination with cisplatin, at 5 µM, stronger effect = higher value) was -20.9%. The inhibition ([2]; BGB combo, at 5 µM) was 31.2%, the inhibition ([2]; at 0.5 µM) was 2.73% (inactive) and the inhibition ([2]; cisplatin combo, at 5 µM) was -8.56%. For the same molecule, the inhibition [2, 20] was 6.96%, the inhibition [2, 21] was 2.48% and the inhibition ([2]; single agent, at 5 µM) was 14%. The inhibition ([3]; BGB IC20 combo, at 0.005 µM) was 3.66%, the inhibition ([3]; BGB IC40 combo, at 0.005 µM) was -0.335% and the inhibition ([3]; BGB IC40 combo, at 0.05 µM) was 6.2%. For the same molecule, the inhibition ([3]; at 0.5 µM) was -10.2% (inactive), the inhibition ([3]; cisplatin combo, at 0.05 µM) was 6.2% and the inhibition ([3]; cisplatin combo, at 0.5 µM) was -6.29%. For the same molecule, the inhibition ([3]; cisplatin combo, at 5 µM) was -17.4%, the inhibition ([3]; measured here: 5 uM single agent, at 5 µM) was -2.81% and the inhibition ([4]; at 0.5 µM) was -9.72% (inactive). The inhibition [4, 19] was -31.9%, the inhibition [4, 22] was 21.6% and the inhibition [4, 23] was -1.97%. The inhibition ([5]; at 0.5 µM) was 4.41% (inactive), the inhibition ([5]; measured here: with BGB IC20, at 0.5 µM) was -12.9% and the inhibition ([5]; measured here: with BGB IC20, at 5 µM) was 10.8%. It also gave an inhibition ([5]; measured here: with cisplatin IC20, at 0.5 µM) of 14.3%, an inhibition ([5]; measured here: with cisplatin IC20, at 5 µM) of 0.254% and an inhibition ([5]; single agent, at 5 µM) of 2.26%. The inhibition ([6]; at 0.5 µM) was -9.01% (inactive), the inhibition ([6]; measured here: combination with BGB at IC20, at 0.5 µM) was -25.7% and the inhibition ([6]; measured here: combination with cisplatin at IC20, at 0.5 µM) was -6.71%. The inhibition ([7]; at 0.5 µM) was -4.13% (inactive), the inhibition ([7]; measured here: combo with BGB at IC20, at 0.5 µM) was -1.27% and the inhibition ([7]; measured here: combo with cisplatin at IC20, at 0.5 µM) was -10.7%. The inhibition ([8]; at 0.5 µM) was 3.07% (inactive), the inhibition ([8]; measured here: inhibition with BGB combination, at 0.05 µM) was 9.47% and the inhibition ([8]; measured here: inhibition with cisplatin combination, at 0.05 µM) was -5.32%. The inhibition ([9]; at 0.5 µM) was 1.38% (inactive), the inhibition [9, 22] was -4.76% and the inhibition [9, 23] was 3.14%. For the same molecule, the inhibition ([10]; at 0.5 µM) was -5.54% (inactive), the inhibition ([10]; measured here: BGB combination, at 0.5 µM) was 2.04% and the inhibition ([10]; measured here: BGB combination, at 5 µM) was -7.02%. For the same molecule, the inhibition ([10]; measured here: cisplatin combination, at 0.5 µM) was -11.9%, the inhibition ([10]; measured here: cisplatin combination, at 5 µM) was 6.23% and the inhibition ([11]; BGB combination, concentration series, at 5 µM) was 5.54%. The inhibition ([11]; at 0.5 µM) was 1.33% (inactive), the inhibition ([11]; cisplatin combination, concentration series, at 5 µM) was 1.04% and the inhibition [12] was -5.97% (inactive). For the same molecule, the inhibition ([12]; measured here: combo with BGB IC20) was -5.76%, the inhibition ([12]; measured here: combo with cisplatin IC20) was -5.35% and the inhibition ([13]; at 0.5 µM) was 6.99% (inactive). The inhibition ([13]; cisplatin combination, at 0.5 µM) was 12.1%, the inhibition ([13]; cisplatin combination, at 5 µM) was -28.4% and the inhibition ([13]; measured here: BGB IC40 combination 0.05 uM, at 0.05 µM) was 25.7%. For the same molecule, the inhibition ([13]; single agent, at 5 µM) was 8.51%, the inhibition ([14]; at 0.5 µM) was 9.1% (inactive) and the inhibition ([14]; cisplatin combo, at 5 µM) was 13.6%. For the same molecule, the inhibition ([14]; measured here: BGB IC40 combination, at 0.05 µM) was 7.76%, the inhibition [14, 22] was 29.4% and the inhibition ([14]; single agent, at 5 µM) was -9.79%. The inhibition ([15]; at 0.5 µM) was -15.9% (inactive), the inhibition [15, 20] was -14.4% and the inhibition [15, 21] was -16.7%. It also gave an inhibition ([15]; single agent, at 0.05 µM) of 17.7% and an inhibition ([15]; single agent, at 5 µM) of -14.1%.

In the case of `CC(C)c1ccc2c(c1)c(SC(C)(C)C)c(CC(C)(C)C(=O)O)n2Cc1ccc(Cl)cc1`, the AC50 [16] was 18.6 µM (active), the AC50 [17] was 26.3 µM (active) and the outcome [18] was “inactive”.

For `COc1cc(C)c(/C=C/C(C)=C/C=C/C(C)=C/C(=O)O)c(C)c1C`, the outcome [17] was “inactive” and the outcome [18] was “inactive”.

In the case of `CC1c2cccc(O)c2C(O)=C2C(=O)C3(O)C(O)=C(C(N)=O)C(=O)C(N(C)C)C3C(O)C21` (configuration not stated), the outcome [17] was “inactive” and the outcome [18] was “inactive”.

For `COc1cc(C[C@@H](CO)[C@H](CO)Cc2ccc(O)c(OC)c2)ccc1O`, the outcome [16] was “inactive”, the outcome [17] was “inactive” and the outcome [18] was “inactive”.

For `O=C(O)C[C@H](O)C[C@H](O)/C=C/c1c(C2CC2)nc2ccccc2c1-c1ccc(F)cc1`, the AC50 [17] was 9.34 µM (active) and the outcome [18] was “inactive”.

For `COC(=O)Nc1nc2ccc(C(=O)c3ccc(F)cc3)cc2[nH]1`, the AC50 [16] was 0.417 µM (active) and the AC50 [17] was 0.417 µM (active).
